Consider 35 compounds from PubChem BioAssay (NCI).

About 83,000 compounds went through this panel and 20% of them were active in at least one assay; those are over-represented in the sample as a whole.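 A percent growth of 40 corresponds to 60% growth inhibition; 0 means no net growth; -100 means all cells died. Active threshold: below 10.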 The source made the active and inactive calls.

The first assay deals with PC-3 prostate. The assay can be described thus: NCI-60 one-dose screen, 48 h (100 = growth as untreated, 0 = no growth, -100 = all killed). The note with it: 10 µM unless noted.
Turning to `CCCOc1ccc2nc(NC(=O)OC)[nH]c2c1`, the growth was 19.7% (inactive). Same read-out and setting: with `COc1cccc(/C=C2\Oc3cc(OCCN4CCCC4)ccc3C2=O)c1` the figure was 83.6% (inactive); with `COc1ccc(/C=C2\Oc3cc(OCCCCN4CCCC4)ccc3C2=O)cc1`, 75.6% (inactive).

On to `COc1cccc(-c2nn(C(C)(C)C)cc2-c2ccnc(NCCCNS(=O)(=O)c3cccc4ccccc34)c2)c1`, for which the growth is 106% (inactive). The same measure, in the same setting: the same measure for `COc1cccc(-c2nc3sccn3c2-c2ccnc(NCCCNS(=O)(=O)c3c(Cl)cccc3Cl)c2)c1`: 35.1% (inactive). In the case of `O=C1c2cc3c(cc2-c2c1c1cc(F)c(F)cc1c(=O)n2CCCn1ccnc1)OCO3`, the growth is 9.43% (active). `O=C(/C=C/c1cccc(Cl)c1)c1ccc(O)c(CN2CCN(c3cc4c(cc3F)c(=O)c(C(=O)O)cn4C3CC3)CC2)c1`: the growth was 19.9% (inactive). On the same count and under the same terms, the same measure for `CCCn1c(=O)[nH]c(N)c([C@H]2c3ccccc3Oc3[nH]c(=O)n(CCC)c(=O)c32)c1=O`: 107% (inactive); for `N#CCCN=Nc1c(O)[nH]c2ccc(F)cc12`: 95.2% (inactive). For `COc1ccc(-c2n[nH]nc2-c2csc3ccccc23)cc1OC`, the growth is 27.8% (inactive). The same measure, in the same setting: with `COc1cc(/C=C/c2cc(O)c3cc(C(C)=O)c(=O)oc3c2)cc2c1O[C@]1(C)CC[C@@H](O)C(C)(C)[C@H]1C2` the figure was 27.4% (inactive); with `O=C(N=Nc1c(O)[nH]c2ccc(Br)cc12)c1cc(-c2ccccc2)on1`, 100% (inactive); with `CSc1nc(NCc2ccccc2)c(C#N)c(-c2cccc([N+](=O)[O-])c2)n1`, 94.5% (inactive). Regarding `O=S(=O)(Nc1ccc(Cl)c(F)c1)c1ccc(-c2cnc(C3CC3)o2)cc1`, the growth was 29.9% (inactive).

On to `CC1(C)CC[C@]2(C(=O)Nc3ccccn3)CC[C@]3(C)C(=CC[C@@H]4[C@@]5(C)C/C(=C/c6cccnc6)C(=O)C(C)(C)[C@@H]5CC[C@]43C)[C@H]2C1`, for which the growth is 19.9% (inactive). The same measure, in the same setting: with `O=S(=O)(Nc1ccc(Br)c(Cl)c1)c1ccc(-c2cnc(C3CC3)o2)cc1` the figure was 23.9% (inactive); with `C=C(C)[C@@H]1CC[C@]2(C(N)=O)CC[C@]3(C)[C@H](CC[C@@H]4[C@@]5(C)C/C(=C/c6ccco6)C(=O)C(C)(C)[C@@H]5CC[C@]43C)[C@@H]12`, 75.7% (inactive). `Cc1nc2c3c(-c4ccccc4)c(-c4ccccc4)oc3ncn2n1`: the growth was 91.3% (inactive). Regarding `COc1cccc(-c2nn(C(C)(C)C)cc2-c2ccnc(NCCCNS(=O)(=O)c3ccc(C)cc3)c2)c1`, the growth is 102% (inactive). Same read-out and setting: with `COc1ccc(-c2nc3ccc(-c4nc5ccc(N6CCN(c7ccc(F)cc7)CC6)cc5[nH]4)cc3[nH]2)cc1OC` the figure was 62.7% (inactive); with `O=C1NC(=S)NC(=O)C1CC(=O)n1c(-c2ccccc2)nc2ccccc21`, 97.7% (inactive); with `CSc1nc(NCCN2CCOCC2)c(C#N)c(-c2cccc([N+](=O)[O-])c2)n1`, 97.4% (inactive).

Consider `N#Cc1c(-c2ccc(Cl)cc2)nc(N=Nc2c(O)[nH]c3ccc(Cl)cc23)nc1N1CCOCC1`, for which the growth was 99.2% (inactive).

With `Cc1ccc(NS(=O)(=O)c2ccc(-c3cnc(C4CC4)o3)cc2)cc1C`, the growth is 22.7% (inactive). Same read-out and setting: the same measure for `Oc1ccccc1-c1nnc(CNc2ccc(Cl)cc2)o1`: 34.5% (inactive).

Another assay deals with SK-MEL-5 melanoma. Described as above. Particulars: 10 µM unless noted.
As to `N#C/C(=C\c1ccc(-c2ccc(Cl)c(Cl)c2)o1)c1nc(-c2ccco2)cs1`, the growth was 70.5% (inactive). On to `CC(C)C1=C[C@@]23CC[C@@H]4[C@](C)(CCC[C@@]4(C)C(=O)N4CCCNCC4)[C@H]2C[C@@H]1[C@H]1C(=O)CCC(=O)[C@H]13`, for which the growth was 97.7% (inactive).

Turning to `COc1ccc(CCNc2nc(SC)nc(-c3cccc([N+](=O)[O-])c3)c2C#N)cc1OC`, the growth was 88.2% (inactive).

With `Cc1cc(NS(=O)(=O)c2ccc(-c3cnc(C4CC4)o3)cc2)ccc1Cl`, the growth is 24.8% (inactive).

For the compound `COc1ccc(-c2cc(C(=O)N=Nc3c(O)[nH]c4ccc(Br)cc34)no2)cc1`, the growth is 97.4% (inactive). The same measure, in the same setting: with `Cc1nc2ccccc2n1C(=O)C[C@@H]1NC(=S)NC1=O` the figure was 100% (inactive); with `N#CCCN=Nc1c(O)[nH]c2ccc([N+](=O)[O-])cc12`, 99.2% (inactive); with `Cc1cc(N2CCOCC2)nc(NCc2cc(Nc3ccnc4cc(Cl)ccc34)ccc2F)n1`, -98.3% (active).

As for `c1ccc(-c2c(-c3ccccc3)[n+](Cc3ccc4ccccc4c3)c(-c3ccc(-c4nc5ccccc5s4)cc3)n2Cc2ccc3ccccc3c2)cc1`, the growth is -98.3% (active). The same measure, in the same setting: the same measure for `C=CC(=O)Nc1cccc(-c2nc(SC)nc(NCc3ccccc3)c2C#N)c1`: 74% (inactive); for `COc1cccc(-c2nn(C(C)(C)C)cc2-c2ccnc(NCCCNS(=O)(=O)c3cccc4ccccc34)c2)c1`: 100% (inactive); for `COc1cccc(-c2nc3sccn3c2-c2ccnc(NCCCNS(=O)(=O)c3c(Cl)cccc3Cl)c2)c1`: 22.8% (inactive). For the compound `O=C1c2cc3c(cc2-c2c1c1cc(F)c(F)cc1c(=O)n2CCCn1ccnc1)OCO3`, the growth is -74.9% (active). Consider `O=C(/C=C/c1cccc(Cl)c1)c1ccc(O)c(CN2CCN(c3cc4c(cc3F)c(=O)c(C(=O)O)cn4C3CC3)CC2)c1`, for which the growth is 24.5% (inactive). On to `N#CCCN=Nc1c(O)[nH]c2ccc(F)cc12`, for which the growth was 99.5% (inactive). In the case of `COc1cc(/C=C/c2cc(O)c3cc(C(C)=O)c(=O)oc3c2)cc2c1O[C@]1(C)CC[C@@H](O)C(C)(C)[C@H]1C2`, the growth is -96.8% (active). As to `O=C(N=Nc1c(O)[nH]c2ccc(Br)cc12)c1cc(-c2ccccc2)on1`, the growth is 99.9% (inactive). For `CSc1nc(NCc2ccccc2)c(C#N)c(-c2cccc([N+](=O)[O-])c2)n1`, the growth was 100% (inactive). Same read-out and setting: with `O=S(=O)(Nc1ccc(Cl)c(F)c1)c1ccc(-c2cnc(C3CC3)o2)cc1` the figure was 17.4% (inactive); with `CC1(C)CC[C@]2(C(=O)Nc3ccccn3)CC[C@]3(C)C(=CC[C@@H]4[C@@]5(C)C/C(=C/c6cccnc6)C(=O)C(C)(C)[C@@H]5CC[C@]43C)[C@H]2C1`, -14.8% (active); with `O=S(=O)(Nc1ccc(Br)c(Cl)c1)c1ccc(-c2cnc(C3CC3)o2)cc1`, 10.2% (inactive). For the compound `C=C(C)[C@@H]1CC[C@]2(C(N)=O)CC[C@]3(C)[C@H](CC[C@@H]4[C@@]5(C)C/C(=C/c6ccco6)C(=O)C(C)(C)[C@@H]5CC[C@]43C)[C@@H]12`, the growth is 96.5% (inactive). Regarding `Cc1nc2c3c(-c4ccccc4)c(-c4ccccc4)oc3ncn2n1`, the growth is 96.3% (inactive). Take `COc1cccc(-c2nn(C(C)(C)C)cc2-c2ccnc(NCCCNS(=O)(=O)c3ccc(C)cc3)c2)c1`: the growth is 100% (inactive). Still for that read-out and setting: the same measure for `COc1ccc(-c2nc3ccc(-c4nc5ccc(N6CCN(c7ccc(F)cc7)CC6)cc5[nH]4)cc3[nH]2)cc1OC`: 65.6% (inactive); for `O=C1NC(=S)NC(=O)C1CC(=O)n1c(-c2ccccc2)nc2ccccc21`: 98.5% (inactive).

`CSc1nc(NCCN2CCOCC2)c(C#N)c(-c2cccc([N+](=O)[O-])c2)n1`: the growth is 99.3% (inactive). For `N#Cc1c(-c2ccc(Cl)cc2)nc(N=Nc2c(O)[nH]c3ccc(Cl)cc23)nc1N1CCOCC1`, the growth is 97.3% (inactive).

Regarding `Cc1ccc(NS(=O)(=O)c2ccc(-c3cnc(C4CC4)o3)cc2)cc1C`, the growth was -3.9% (active).
